# A3A deaminase – human APOBEC3A DNA deaminase inhibition | AID 493011 | 0.41% of 330,000 active | inhibition, % at 20 µM | recombinant A3A, FAM/TAMRA ssDNA deamination fluorescence;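 active = at least 40% inhibition at 20 µM here, with at most 30% in a related deaminase screen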;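 also: plate controls were A3A with DMSO for no effect and wells lacking A3A enzyme for full effect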
# Target sequence (P31941 whole entry, looked up): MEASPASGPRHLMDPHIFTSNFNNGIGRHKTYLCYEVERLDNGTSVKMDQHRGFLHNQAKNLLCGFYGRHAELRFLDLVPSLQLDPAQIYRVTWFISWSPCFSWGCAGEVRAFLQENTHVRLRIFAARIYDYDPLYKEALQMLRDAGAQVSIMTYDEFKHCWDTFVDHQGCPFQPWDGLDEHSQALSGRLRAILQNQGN
# PHOSPHO1 inh – inhibitors of human PHOSPHO1 phosphatase; recombinant PHOSPHO1, absorbance phosphatase assay; AID 1565; 1.1% of 290,000 active; inhibition, % at 13.3 µM; Q8TCT1; in the data active = inhibition above about 60%
# aDG glyco up – alpha-DG glycosylation activation; Pro5-aDG cells, alpha-DG glycosylation AlphaScreen (IIH6); 0% Pro5, 100% B10-LARGE cell signal; activation, % at 10 µM; 0.22% of 360,000 active;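 active = activation of at least 8% versus controls, or a plate z-score of at least 8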;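 also: Pro5 are CHO cells carrying HIG-tagged alpha-DG that lacks glycosylation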
# ALR H2O2 inh – human ALR oxidase inhibition via reduced H2O2 | inhibition, % (test concentration not listed) | 3.8% of 290,000 active | purified ALR, DTT oxidation, H2O2 HRP-luminol luminescence | AID 485317 | P55789;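 active = mean replicate inhibition above about 79%, with every replicate also reaching it, limit read from the data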
# Target sequence (P55789 whole entry, looked up): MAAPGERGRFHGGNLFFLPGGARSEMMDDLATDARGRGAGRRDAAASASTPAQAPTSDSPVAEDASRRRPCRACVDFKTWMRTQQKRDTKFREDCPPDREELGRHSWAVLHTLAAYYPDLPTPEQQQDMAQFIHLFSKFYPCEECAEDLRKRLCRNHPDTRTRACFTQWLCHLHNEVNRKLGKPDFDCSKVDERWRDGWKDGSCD
# rCAG RNA binder – r(CAG) repeat RNA binding; TO-PRO-1 dye displacement fluorescence; inhibition, % at 3 µM; 1.3% of 370,000 active;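 active = inhibition above the plate cutoff, the mean of all test compounds on that plate plus 3 SD, cut at about 35% in these data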;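 also: 0% = DMSO alone and 100% = 100 µM mitoxantrone as full dye displacement; higher means more dye released from RNA so lower well fluorescence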
# APOBEC3G inh – APOBEC3G (human) deaminase inhibition. Q9HC16. recombinant A3G, ssDNA deamination FAM/TAMRA fluorescence. inhibition, % at 20 µM. 0.28% of 330,000 active. AID 493012;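 active = inhibition of at least 40% at 20 µM, with no more than 30% in the related APOBEC3A deaminase screen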;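 also: plate controls were DMSO wells with A3G for no effect and wells lacking A3G enzyme for full effect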
# * = called active by the depositor; x = no result given. A selection: hits, their analogues and other compounds. The true share with any hit is near 5.4%.
SMILES,A3A deaminase,PHOSPHO1 inh,aDG glyco up,ALR H2O2 inh,rCAG RNA binder,APOBEC3G inh
C[C@H]1COc2cccc(N3CCN(C)CC3)c2S(=O)(=O)N1,x,x,0,x,-1,x
CCN1C(=O)NC(=O)/C(=C\c2cn(CC(=O)O)c3ccccc23)C1=O,-6,20,x,6,x,-9
N#Cc1c(/N=C/C2C(=O)NC(=S)NC2=O)sc2c1CCCC2,1,-95,0,93*,3,4
CN1C(=O)c2ccccc2NC(=O)[C@]12O[C@@H]2c1ccccc1,-1,8,0,98*,2,-5
CNC(=O)CSP(=S)(OC)OC,x,x,0,x,2,x
CN1C(=O)C(=Cc2ccc(N3CCCCCC3)o2)C(=O)N(C)C1=S,-3,-27,0,11,3,-10
O=c1ccc2c(O)c3ccoc3cc2o1,-4,x,0,x,1,-9
NCC(O)c1cc(O)c(O)cc1F (stereo not drawn),-2,x,0,83*,2,6
Cc1ccc2c(c1)NP(=S)(Oc1ccccc1)N2 (stereo not drawn),x,x,0,x,1,x
N#C/C(N)=C(/N)C#N,-2,x,0,98*,1,-9
Cn1ncnc2c(=O)n(C)c(=O)nc1-2,-2,79*,0,33,x,-4
N#CC(C#N)=Cc1ccc(O)c(O)c1,1,x,0,98*,3,0
CC(CCN1CC1)=NNC(=O)Nc1cccc2ccccc12,x,x,0,x,6,x
COc1cc(C=C2C(=O)NC(=O)NC2=O)ccc1O,1,52,0,30,-5,-3
COP(=S)(OC)SCN1C(=O)c2ccccc2C1=O,-4,77*,0,x,2,12
O=c1[nH]c(=O)n(CCC2=CCCCC2)c(O)c1C=NC1CCN(Cc2ccccc2)CC1,-4,6,2,-7,2,-8
CC(C)Nc1ccc(Nc2ccccc2)cc1,-1,x,0,99*,7,1
O=C(NCCN1CCC2(CC1)C(=O)NCN2c1ccccc1)c1cccc(F)c1,x,x,x,x,2,x
Cc1oc(-c2ccc(Cl)cc2)nc1CS(=O)CC(=O)N1CCC2(CC1)OCCO2 (stereo not drawn),0,-84,0,99*,2,-3
CCOP(=S)(OCC)c1ccc(N(C)C)cc1,7,31,0,3,-3,3
O=c1[nH]c(=O)n(Cc2ccc(F)cc2)c(O)c1/C=N/Nc1ccccc1,-3,-45,0,99*,8,7
CCOC(=O)C1(CCOc2ccccc2)CCN(Cc2ccc(C)s2)CC1,3,50,1,0,-11,4
CCCCN(Cc1ccccc1)C1CCN(CCc2ccccc2)CC1,-2,-29,0,x,-3,-5
O=C(Cc1cccs1)N1CCC2(CC1)OCCO2,-2,50,0,-3,4,-4
Cc1ccc(N2C(=O)NC(=O)/C(=C\c3cccn3C(C)(C)C)C2=O)cc1,3,60*,0,54,-5,-2
SMILES,A3A deaminase,PHOSPHO1 inh,aDG glyco up,ALR H2O2 inh,rCAG RNA binder,APOBEC3G inh
O=c1[nH]c(=O)n(CCC2=CCCCC2)c(O)c1/C=N/Nc1ccccc1,1,-18,0,98*,16,22
CCC(C)N1C(=O)/C(=C/c2ccc3c(c2)CCN3CCCCl)C(=O)NC1=S (stereo not drawn),x,-21,0,98*,26,x
O=C(O)c1ccc2c(c1)C1C(Cl)C(Sc3ccccc3[N+](=O)[O-])CC1C(c1cccc([N+](=O)[O-])c1)N2 (stereo not drawn),x,-16,0,x,x,x
CN(C)c1ccc(P(=S)(N(C)C)N(C)C)cc1,6,22,0,99*,-7,2
CC1(C)OC(c2ccccc2)=C/C(=C/C=C2C(=O)NC(=S)NC2=O)O1,-162,25,x,88*,-28,-307
O=C1NC(=O)C(CCc2ccncc2)(CCc2ccncc2)C(=O)N1CCc1ccccc1,0,63*,0,-5,-7,-6
CC1=NN(c2ccccc2)C(=O)C1/C=C1/C(=O)NC(=O)N(c2cc(C)cc(C)c2)C1=O (stereo not drawn),1,16,0,87*,13,-2
Cc1ccc(CN2CCSc3ccc(C(=O)N4CCC5(CC4)OCCO5)cc32)cc1,-5,16,0,80*,2,-7

# High-throughput results (PubChem BioAssay)
